The values that follow come from PubChem BioAssay (EPA / NIEHS).

Read-out in experiment [1]: Monocyte Chemoattractant Protein-1 (MCP1), CCL2 (gene 6347)
Briefly: BSK_SAg_MCP1: BioMAP Diversity Plus: SAg Assay for Monocyte Chemoattractant Protein-1 (MCP1) Biomarker Activity (AID 2283090). The conditions noted are these: primary human HUVEC with PBMC; actives raise or lower the signal. Put shortly:
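Values derive from bidirectional fitting of ELISA-measured MCP1 against DMSO controls. Readings were taken 24 h after dosing human vascular endothelial cells co-cultured with peripheral blood mononuclear cells under superantigen stimulation.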

Read-out in experiment [2]: E-selectin (Homo sapiens) (UniProt P16581)
Put plainly: BSK_SAg_Eselectin: BioMAP Diversity Plus: SAg Assay for Eselectin Biomarker Activity (AID 2283091). The conditions noted are these: primary human HUVEC with PBMC; actives raise or lower the signal. Put shortly: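 E-selectin ELISA readout at 24 h post-dosing in human umbilical vein endothelial cell/PBMC co-culture; gain or loss of signal fitted relative to DMSO baseline.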

Read-out in experiment [3]: Monokine induced gamma interferon (MIG), CXCL9 (gene 4283)
Briefly: BSK_SAg_MIG: BioMAP Diversity Plus: SAg Assay for Monokine induced gamma interferon (MIG) Biomarker Activity (AID 2283092). As to conditions: primary human HUVEC with PBMC; actives raise or lower the signal. In a few lines:
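ELISA readout of MIG/CXCL9; primary human umbilical vein endothelial cells co-cultured with peripheral blood mononuclear cells; 24 h post-dose; gain/loss fit vs DMSO baseline.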

Experiment [4] can be described thus: BSK_SAg_PBMCCytotoxicity: PBMC Cytotoxicity Assessment in the BioMAP Diversity Plus: SAg Assay (AID 2283093).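 Also: fitted both ways against DMSO so a hit may be loss or gain of signal.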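 As to AC50: PBMC superantigen activated with SEB plus TSST-1 one hour after compound addition.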 As to conditions: primary human HUVEC with PBMC. Put shortly: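 PBMC viability by Alamar Blue reduction, fluorescence read at 546/580 nm after 6 h dye exposure. Cells were dosed 1 h before SEB plus TSST-1 activation (20 ng/mL final each), then held 90 h; endothelial/PBMC human co-culture.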

Read-out in experiment [5]: Interleukin-8 (IL8), CXCL8 (gene 3576)
Put plainly: BSK_SAg_IL8: BioMAP Diversity Plus: SAg Assay for Interleukin-8 (IL8) Biomarker Activity (AID 2283094). The conditions noted are these: primary human HUVEC with PBMC; actives raise or lower the signal. Put shortly: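 ELISA readout of IL-8 from a superantigen-activated endothelial/PBMC primary human co-culture, taken 24 h post-dosing and fitted in both directions against DMSO; parallel SRB total-protein staining flags overt cytotoxicity.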

A short description of experiment [6]: BSK_SAg_Proliferation: Cell Proliferation Assessment in the BioMAP Diversity Plus: SAg Assay (AID 2283095).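 Also: relative cell number as total protein by SRB absorbance in sub-confluent culture.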 The conditions noted are these: primary human HUVEC with PBMC. In a few lines: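 Relative cell number in the endothelial cell/PBMC co-culture was quantified at 96 h by SRB staining (0.1% SRB, 10% TCA fixation, read at 560 nm). Curves were fitted in both directions relative to DMSO baseline.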

A short description of experiment [7]: BSK_SAg_SRB: Viability Assessment in the BioMAP Diversity Plus: SAg Assay (AID 2283096).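 Also: cells read one day after compound addition; hits may be either gain or loss of signal compared with DMSO.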 As to conditions: primary human HUVEC with PBMC. Put shortly:
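Compounds were added to a human vascular co-culture of umbilical vein endothelium and PBMC. After 24 h, parallel cultures were fixed with 10% TCA, stained with 0.1% sulforhodamine B and read at 560 nm. Gain or loss of signal was fitted relative to DMSO.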

In experiment [8] the target is human CYP19A1, CYP19A1 (gene 1588) (UniProt P11511). Put plainly: NVS_ADME_hCYP19A1: NovaScreen (NVS) CYP450-related Enzyme Activity (ADME) Assay for human CYP19A1 (AID 2283098; active = hit-call score of the fitted dose curve at least 0.9, where 1 is the maximum;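 as to AC50: potency for inhibitors seen as loss of fluorescent enzyme signal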). Put shortly:
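Fluorescence intensity read-out; activity taken as signal loss relative to acetonitrile vehicle. Extracted enzyme, specific substrate, no cells, 0.5 h exposure. Duplicate single-point screen at 10 uM, then concentration–response follow-up for actives.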

In experiment [9] the target is human CYP2A6, CYP2A6 (gene 1548) (UniProt P11509). Put plainly: NVS_ADME_hCYP2A6: NovaScreen (NVS) CYP450-related Enzyme Activity (ADME) Assay for human CYP2A6 (AID 2283099; active = hit-call score of the fitted dose curve at least 0.9, where 1 is the maximum). In a few lines: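 Insect-cell-expressed human CYP2A6 enzyme activity measured by fluorescence intensity 0.5 hour post-dosing. Compounds screened at 10 uM in duplicate, then hits tested singly in concentration series (max 20 uM); acetonitrile baseline.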
Chain of human CYP2A6, CYP2A6 (gene 1548) (P11509 whole entry, looked up): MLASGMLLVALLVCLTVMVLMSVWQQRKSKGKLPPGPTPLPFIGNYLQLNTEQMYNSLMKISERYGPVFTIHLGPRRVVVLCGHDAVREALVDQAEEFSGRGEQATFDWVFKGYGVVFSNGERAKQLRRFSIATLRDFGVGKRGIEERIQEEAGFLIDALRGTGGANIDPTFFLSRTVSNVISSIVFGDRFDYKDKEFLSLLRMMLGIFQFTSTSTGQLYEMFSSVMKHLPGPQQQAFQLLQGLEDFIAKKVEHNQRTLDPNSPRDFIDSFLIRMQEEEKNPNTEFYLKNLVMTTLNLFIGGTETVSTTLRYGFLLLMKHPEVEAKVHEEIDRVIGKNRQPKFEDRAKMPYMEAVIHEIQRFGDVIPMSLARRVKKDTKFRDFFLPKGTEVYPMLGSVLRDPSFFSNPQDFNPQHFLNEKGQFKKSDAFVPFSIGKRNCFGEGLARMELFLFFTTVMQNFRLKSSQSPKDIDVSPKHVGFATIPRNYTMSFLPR

In experiment [10] the target is human CYP1A1, CYP1A1 (gene 1543) (UniProt P04798). Briefly: NVS_ADME_hCYP1A1: NovaScreen (NVS) CYP450-related Enzyme Activity (ADME) Assay for human CYP1A1 (AID 2283100; active = hit-call score of the fitted dose curve at least 0.9, where 1 is the maximum). In a few lines: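 Read-out: fluorescence intensity from enzymatic turnover of substrate by recombinant CYP1A1, loss of signal indicating inhibition. Incubation 1 h post-dose. Primary single-point 10 uM in duplicate; actives rerun singly with top concentration 20 uM.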
Chain of human CYP1A1, CYP1A1 (gene 1543) (P04798 whole entry, looked up): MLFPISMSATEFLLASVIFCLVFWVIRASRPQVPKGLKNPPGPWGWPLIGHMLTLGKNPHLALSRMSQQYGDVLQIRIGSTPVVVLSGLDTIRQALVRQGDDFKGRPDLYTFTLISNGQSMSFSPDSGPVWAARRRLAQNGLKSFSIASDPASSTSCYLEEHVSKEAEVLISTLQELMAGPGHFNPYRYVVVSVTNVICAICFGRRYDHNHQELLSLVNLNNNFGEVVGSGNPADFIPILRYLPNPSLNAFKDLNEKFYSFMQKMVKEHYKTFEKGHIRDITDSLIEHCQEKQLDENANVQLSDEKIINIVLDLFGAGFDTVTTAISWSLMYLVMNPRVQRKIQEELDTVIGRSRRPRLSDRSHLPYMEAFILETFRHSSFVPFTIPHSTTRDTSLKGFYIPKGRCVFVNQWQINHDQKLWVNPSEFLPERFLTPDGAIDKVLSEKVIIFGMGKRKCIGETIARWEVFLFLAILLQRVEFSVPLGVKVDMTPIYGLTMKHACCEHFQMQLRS

Inconclusive results are not listed. Activity calls are given as the source filed them. The calls were made as follows, unless noted: active = hit-call score of the fitted dose curve at least 0.9, where 1 is the maximum; inactive = score below 0.9.

Chain of E-selectin (Homo sapiens) (P16581 whole entry, looked up): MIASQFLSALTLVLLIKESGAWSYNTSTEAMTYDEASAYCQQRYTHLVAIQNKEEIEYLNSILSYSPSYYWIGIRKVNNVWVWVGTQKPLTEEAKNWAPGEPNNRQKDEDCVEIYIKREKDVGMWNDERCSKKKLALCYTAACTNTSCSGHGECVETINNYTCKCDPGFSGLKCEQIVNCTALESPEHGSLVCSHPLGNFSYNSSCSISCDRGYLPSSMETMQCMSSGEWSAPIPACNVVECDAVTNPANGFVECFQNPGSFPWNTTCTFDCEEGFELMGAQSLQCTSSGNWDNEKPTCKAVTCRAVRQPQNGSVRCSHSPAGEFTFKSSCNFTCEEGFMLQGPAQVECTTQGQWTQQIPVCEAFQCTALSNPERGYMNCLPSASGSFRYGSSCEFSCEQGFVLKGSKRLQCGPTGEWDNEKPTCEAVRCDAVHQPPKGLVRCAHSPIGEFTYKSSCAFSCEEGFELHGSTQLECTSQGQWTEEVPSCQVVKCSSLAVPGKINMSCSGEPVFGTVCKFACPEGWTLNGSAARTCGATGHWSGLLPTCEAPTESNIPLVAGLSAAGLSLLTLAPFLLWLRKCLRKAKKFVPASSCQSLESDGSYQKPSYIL
Chain of human CYP19A1, CYP19A1 (gene 1588) (P11511 whole entry, looked up): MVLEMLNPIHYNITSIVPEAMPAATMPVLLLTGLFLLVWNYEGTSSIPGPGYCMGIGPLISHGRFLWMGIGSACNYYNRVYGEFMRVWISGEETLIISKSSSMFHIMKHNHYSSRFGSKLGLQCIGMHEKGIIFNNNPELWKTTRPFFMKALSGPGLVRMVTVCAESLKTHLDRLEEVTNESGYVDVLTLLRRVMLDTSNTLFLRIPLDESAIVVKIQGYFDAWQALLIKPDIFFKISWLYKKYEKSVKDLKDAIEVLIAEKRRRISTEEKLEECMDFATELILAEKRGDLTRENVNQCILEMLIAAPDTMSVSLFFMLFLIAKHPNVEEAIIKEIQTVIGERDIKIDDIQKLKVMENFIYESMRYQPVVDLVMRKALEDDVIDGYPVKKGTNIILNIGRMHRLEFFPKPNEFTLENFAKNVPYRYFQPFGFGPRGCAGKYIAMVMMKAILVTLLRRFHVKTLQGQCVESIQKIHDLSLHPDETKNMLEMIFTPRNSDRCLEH

Take `CCOP(=S)(OCC)Oc1cc(C)nc(C(C)C)n1`: the outcome in experiment [1], in experiment [2], in [3], in experiment [4], in experiment [5] and in [6] was inactive. In addition, the result in [7] and in experiment [8] was inactive.
Consider `CNC(=O)Oc1cccc2c1OC(C)(C)O2`, for which the result in experiment [1], in [3], in [4], in experiment [5] and in experiment [7] was inactive. The AC50 in experiment [2] is 15 µM (active); in [6], 20 µM (active).
For the compound `C#CCC1=C(C)C(OC(=O)C2C(C=C(C)C)C2(C)C)CC1=O` (stereo not drawn), the AC50 in [1] was 30 µM (active); in experiment [2], 31.3 µM (active); in experiment [3], 36.6 µM (active); in experiment [4] it was 32.9 µM (active); in experiment [5], 26 µM (active); in experiment [6], 34 µM (active). The AC50 in experiment [7] was 26.9 µM (active).
For `CCCCSP(=O)(SCCCC)SCCCC`, the AC50 in experiment [1] is 20 µM (active); in [4], 34.8 µM (active); in [5] it was 25.9 µM (active); in experiment [7], 22.5 µM (active). The result in [2] and in experiment [3] was inactive.
For the compound `CCc1cnc(C2=NC(C)(C(C)C)C(=O)N2)c(C(=O)O)c1` (stereo not drawn), the outcome in experiment [1], in experiment [2], in experiment [3], in experiment [4], in experiment [5] and in experiment [6] was inactive. Also, the outcome in experiment [7] was inactive.
Regarding `CC(=NC#N)N(C)Cc1ccc(Cl)nc1`, the result in experiment [1], in experiment [2], in [3], in experiment [4], in [5] and in experiment [7] was inactive.
With `CCCOCC(=Nc1ccc(Cl)cc1C(F)(F)F)n1ccnc1`, the AC50 is 26 µM (active) in experiment [1]; 11.6 µM (active) in [2]; 32.4 µM (active) in experiment [3]; 31 µM (active) in experiment [4]; 15.9 µM (active) in experiment [5]; 24.5 µM (active) in experiment [6]. In addition, the AC50 in experiment [7] is 27.9 µM (active); in experiment [8], 999 nM (active); in experiment [10], 4.18 µM (active). For the same compound, in experiment [9], the result was inactive.
As to `CCc1cccc(C)c1N(C(=O)CCl)C(C)COC` (stereo not drawn), the outcome in experiment [1], in experiment [2], in [3], in [4], in experiment [5] and in experiment [6] was inactive. For the same compound, the result in [7] and in experiment [8] was inactive.
Turning to `CCOC(=O)CC(SP(=O)(OC)OC)C(=O)OCC` (stereo not drawn), the outcome in experiment [1], in [2], in experiment [3], in experiment [4], in experiment [5] and in experiment [6] was inactive. For the same compound, the result in experiment [7], in experiment [8], in [9] and in [10] was inactive.
For `CCc1cccc(CC)c1N(COC)C(=O)CCl`, the AC50 was 29.4 µM (active) in [1], 14.2 µM (active) in experiment [2], 23.6 µM (active) in [6] and 20 µM (active) in experiment [7]. Also, the outcome in experiment [3], in experiment [4] and in experiment [5] was inactive.
Take `N#CSCSC#N`: the half-maximal activity concentration (AC50) is 11.9 µM (active) in [1]; 11.1 µM (active) in [2]; 8.84 µM (active) in experiment [3]; 3.25 µM (active) in experiment [4]; 11.7 µM (active) in [5]; 1.99 µM (active) in [6]. For the same compound, the AC50 in [7] was 6.08 µM (active).
Regarding `COP(=O)(OC)C(O)C(Cl)(Cl)Cl` (stereo not drawn), the result in [1], in [3], in [4], in experiment [5] and in experiment [7] was inactive. Moreover, the AC50 in [2] was 32.5 µM (active); in experiment [6], 8.98 µM (active).
Turning to `CCC(=O)Nc1ccc(Cl)c(Cl)c1`, the outcome in experiment [1], in [2], in experiment [3], in [4], in experiment [5] and in experiment [7] was inactive.
On to `CCC(CC)Nc1c([N+](=O)[O-])cc(C)c(C)c1[N+](=O)[O-]`, for which the concentration at half-maximal activity (AC50) in experiment [1] is 29.1 µM (active); in experiment [2] it was 22.7 µM (active); in [3], 29.5 µM (active); in experiment [4], 29.2 µM (active); in experiment [5], 28.3 µM (active); in [6], 28.9 µM (active). Further, the AC50 in [7] was 12.3 µM (active). In [8], the call was inactive.
On to `CCCSP(=O)(OCC)SCCC`, for which the outcome in [1], in experiment [2], in experiment [3], in experiment [4], in [5] and in experiment [6] was inactive. Also, the outcome in experiment [7] and in experiment [8] was inactive.
Turning to `CCCCOC(=O)[C@@H](C)Oc1ccc(Oc2ccc(C#N)cc2F)cc1`, the outcome in experiment [1], in experiment [2], in [3], in experiment [4], in experiment [5] and in [6] was inactive. For the same compound, the result in [7] was inactive.
For the compound `FC(F)C(F)(F)OCC(Cn1cncn1)c1ccc(Cl)cc1Cl` (stereo not drawn), the outcome in experiment [1], in experiment [3], in [4], in [5] and in [9] was inactive. Moreover, the AC50 was 25.7 µM (active) in experiment [2], 23 µM (active) in experiment [6], 20 µM (active) in [7] and 2150 nM (active) in [8].

In general, AC50 refers to the midpoint of the concentration-response curve, whichever way the signal moves.
